Eight compounds from PubChem BioAssay (Tox21) can be followed below.

A number with no mark means an inactive call. Inconclusive results are not listed. Active and inactive are the calls of the source. Unless noted, the call rests on the fitted dose curve.

Experiment [1] in a line: Nuclear factor erythroid 2-related factor 2/antioxidant responsive element (Nrf2/ARE) small molecule agonists: qHTS cell viability counter screen in human keratinocytes (AID 1919968; active means well fitted curve in the direction sought with a large enough effect in the repeat runs; an effect the other way counts as inactive or inconclusive; further: nearly all actives have a fitted effect of over 55% in size; further: potency means the concentration at half of the fitted maximal effect). In a few lines: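 In human HaCaT keratinocytes stably expressing an ARE-driven luciferase, compound exposure lasted 23 h at 37 C under 5% CO2. Viable cells are quantified with a protease-based fluorogenic reagent (CellTiter-Fluor) read 1 h after addition.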
On the technique in general: In qHTS, concentration-response curves come from the screen itself.

A short description of experiment [2]: Nuclear factor erythroid 2-related factor 2/antioxidant responsive element (Nrf2/ARE) small molecule agonists: luciferase reporter gene qHTS assay in human keratinocytes (AID 1919969). Further: nearly all actives have a fitted effect of over 35% in size. Further: potency means the concentration at half of the fitted maximal effect. For orientation: Reporter assays use an easily measured gene product as a stand-in for the process of interest.
The target of experiment [3] is Gonadotropin-releasing hormone receptor (Homo sapiens) (UniProt P30968). Put plainly: Human gonadotropin-releasing hormone receptor (GnRHR) small molecule agonists, calcium flux assay in GnRHR-HEK293 cells (AID 1920063). Further: nearly all actives have a fitted effect of over 35% in size. Summed up: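 Intracellular calcium rise is the read-out: engineered human GnRHR HEK293 cells, dye-loaded, are exposed to DMSO-dissolved compounds and fluorescence at Ex/Em 480/540 is tracked for 3 min.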
Background: Calcium flux is commonly read through the fluorescence of an indicator in the cells.

For experiment [4], the target named is KiSS-1 receptor (Homo sapiens) (UniProt Q969F8). The experiment can be described thus: Human kisspeptin (KISS1R) small molecule agonists, calcium flux assay in KISS1R-HEK293 cells (AID 1920064; active means well fitted curve in the direction sought with a large enough effect in the repeat runs; an effect the other way counts as inactive or inconclusive). Summed up: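 Concentration-response testing used 15 concentrations in triplicate on human KISS1R-expressing HEK293 cells. Calcium-dependent fluorescence (Ex/Em 480/540) was followed kinetically for 3 min after compound transfer.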

A short description of experiment [5]: G protein-coupled receptor (GPCR) small molecule agonists, calcium flux assay: HEK293 wild type cell line counter screen (AID 1920065). Summed up: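 Fluorescence intensity signals activation. After overnight (18 h) culture and a 1 h calcium dye load at 37 C, compounds are added by pin tool and the plate read at 480/540 nm for 3 min in 1 s steps.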
Experiment [6] in a line: p53 small molecule agonists, cell-based qHTS assay with human liver microsomes (AID 1963577).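 Further: p53 response element beta-lactamase reporter cells with liver microsomes plus NADPH.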 Summed up:
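HLM-supplemented p53RE-bla reporter assay: 16 h compound exposure at 37 C, microsomes and NADPH each 0.5 mg/mL final, read by fluorescence intensity.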

Experiment [7] is described as follows: p53 small molecule agonists, cell-based qHTS assay with rat liver microsomes (AID 1963578). In a few lines:
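Quantitative HTS of the Tox21 10K library: p53RE-bla cells, rat liver microsomes plus NADPH at 0.5 mg/mL final each, 16 h at 37 C, beta-lactamase fluorescence detection.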

Experiment [8] can be described thus: p53 small molecule agonists, cell-based qHTS assay with human liver microsomes: qHTS cell viability counter screen (AID 1963579). Further: nearly all actives have a fitted effect of over 45% in size. In a few lines:
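Viability of p53RE-bla cells is measured as CellTiter-Glo luminescence following a 16 h, 37 C incubation with compound, liver microsomes from human donors and NADPH.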

Experiment [9] is described as follows: p53 small molecule agonists, cell-based qHTS assay: qHTS cell viability counter screen (AID 1963581). Further: nearly all actives have a fitted effect of over 45% in size. In a few lines:
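Luminescence from CellTiter-Glo, reflecting ATP content, serves as the cytotoxicity measure; it is taken after the 2 h reporter substrate step in HCT-116 p53RE-bla cells dosed for 16 h at 37 C.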

The nature of experiment [10]: p53 small molecule agonists, cell-based qHTS assay (AID 1963582; active means well fitted activation curve with a large enough effect in the signal ratio in the repeat runs, not every such curve was filed as active; the % refers to the signal ratio). In a few lines: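 After plating, p53RE-bla cells sat 5 h in the incubator; compounds or DMSO vehicle were pinned in; a 16 h incubation at 37 C followed; FRET substrate was added and, 2 h later at RT, fluorescence was measured.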
Experiment [11] deals with 5-hydroxytryptamine receptor 2A (Homo sapiens) (UniProt P28223). Put plainly: 5-hydroxytryptamine receptor 2A (HTR2A) small molecule antagonists, cell-based qHTS assay (AID 1963586). Further: nearly all actives have a fitted effect of over 45% in size. Summed up: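 CHO cells stably expressing human HTR2A were plated for 18 h at 37 C, then loaded with calcium dye for 1 h. Compounds were preincubated 5 min at room temperature before DOI (4 nM solution) was added. Kinetic fluorescence was read for 3 min.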

For experiment [12] the target is unchanged. Put plainly: 5-hydroxytryptamine receptor 2A (HTR2A) small molecule agonists, cell-based qHTS assay (AID 1963587). Further: nearly all actives have a fitted effect of over 30% in size. In a few lines: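 CHO cells stably expressing human HTR2A, plated 18 h, loaded with calcium dye 1 h at 37 C. Agonist mode: compounds added and intracellular calcium fluorescence recorded kinetically for 2 min at 1 sec intervals.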
Experiment [13] deals with Muscarinic acetylcholine receptor M1 (Homo sapiens) (UniProt P11229). Put plainly: Cholinergic receptor muscarinic 1 (CHRM1) small molecule antagonists, cell-based qHTS assay (AID 1963588). Further: nearly all actives have a fitted effect of over 40% in size. Further: potency means the concentration at half of the fitted maximal effect. Summed up: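 Compounds were tested at 15 concentrations in three independent runs. Dye-loaded CHRM1-CHO cells were exposed 5 min at room temperature before stimulation by acetylcholine added at 50nM. Intracellular calcium was read kinetically on FDSS for 3 min.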

For experiment [14] the target is unchanged. The experiment can be described thus: Cholinergic receptor muscarinic 1 (CHRM1) small molecule agonists, cell-based qHTS assay (AID 1963589). Further: nearly all actives have a fitted effect of over 35% in size. In a few lines: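 Fluorescent calcium dye reports M1 activation in stably transfected CHO cells. Compounds, 15 concentrations, added after 1 h dye loading at 37 C; kinetic reading at 1 sec intervals.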
Experiment [15] can be described thus: cAMP Responsive Elements (CRE) small molecule agonists, cell-based qHTS assay (AID 1963590). In a few lines: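 Compound exposure lasted 3 h at 37 C/5% CO2 in CRE-bla HEK 293T cells grown in assay medium with 10% dialyzed FBS and 25 mM HEPES. Reporter signal came from LiveBLAzer B/G FRET substrate, 2 h, room temperature.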
A short description of experiment [16]: cAMP Responsive Elements (CRE) small molecule antagonists, cell-based qHTS assay (AID 1963591; active means well fitted inhibition curve with a large enough effect in the signal ratio in the repeat runs, not every such curve was filed as active; the % refers to the signal ratio). Summed up:
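Stimulation used NKH477 at a final 0.25 uM for 3 h in compound-treated CRE-bla HEK293T cells, seeded 18 h beforehand. Reporter activity was measured with LiveBLAzer B/G FRET substrate after 2 h at room temperature.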

Experiment [17] addresses D(2) dopamine receptor (Homo sapiens) (UniProt P14416). The experiment can be described thus: Dopamine D2 receptor (DRD2) small molecule agonists, cell-based qHTS assay (AID 1963594). Further: nearly all actives have a fitted effect of over 35% in size. In a few lines: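 HEK293 cells stably expressing human DRD2, pre-treated with PDE inhibitor Ro20-1724 (0.1 mM final) and compound 10 min at room temperature, then stimulated with NKH477 (200nM […]) for 30 min. cAMP read by HTRF (665/620 nm).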

Experiment [18] has the same target. The experiment can be described thus: Dopamine D2 receptor (DRD2) small molecule antagonists, cell-based qHTS assay (AID 1963595; active means well fitted inhibition curve with a large enough effect in the signal ratio in the repeat runs, with a control signal flat; the % refers to the signal ratio). Summed up: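 HEK293 cells stably expressing DRD2, preincubated with 0.1 mM Ro20-1724 and compounds 10 min, were stimulated with 200 nM NKH477 plus 12 nM quinpirole for 30 min at room temperature; cAMP measured by HTRF (665/620 nm).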

Experiment [19] has as its target Beta-2 adrenergic receptor (Homo sapiens) (UniProt P07550). The experiment can be described thus: Adrenergic beta2 receptor (ADRB2) small molecule antagonists, cell-based qHTS assay (AID 1963592). Further: series mostly up to about 92 µM; nearly all actives have a fitted effect of over 50% in size. Summed up: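 Assay format: CHO-ADRB2 cells, 18-20hr seeding at 37C/5% CO2, then compound plus 1nM isoproterenol agonist mix for 0.5hr RT. Homogeneous time-resolved fluorescence cAMP detection after 1hr, expressed as 665/615 nm ratio.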

Chain of Muscarinic acetylcholine receptor M1 (Homo sapiens) (P11229 whole entry, looked up): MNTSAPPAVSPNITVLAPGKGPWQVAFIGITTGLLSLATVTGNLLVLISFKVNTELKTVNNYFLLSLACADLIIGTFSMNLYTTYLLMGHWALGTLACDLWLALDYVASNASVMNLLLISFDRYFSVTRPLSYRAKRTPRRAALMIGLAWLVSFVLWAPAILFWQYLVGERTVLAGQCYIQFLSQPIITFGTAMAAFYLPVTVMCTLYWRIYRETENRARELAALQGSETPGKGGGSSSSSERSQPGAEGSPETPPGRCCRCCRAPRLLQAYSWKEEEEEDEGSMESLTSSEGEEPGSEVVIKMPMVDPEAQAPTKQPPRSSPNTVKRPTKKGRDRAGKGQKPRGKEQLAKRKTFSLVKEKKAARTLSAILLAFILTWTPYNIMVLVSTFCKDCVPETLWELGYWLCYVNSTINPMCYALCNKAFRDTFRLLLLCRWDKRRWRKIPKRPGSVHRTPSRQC
Chain of Gonadotropin-releasing hormone receptor (Homo sapiens) (P30968 whole entry, looked up): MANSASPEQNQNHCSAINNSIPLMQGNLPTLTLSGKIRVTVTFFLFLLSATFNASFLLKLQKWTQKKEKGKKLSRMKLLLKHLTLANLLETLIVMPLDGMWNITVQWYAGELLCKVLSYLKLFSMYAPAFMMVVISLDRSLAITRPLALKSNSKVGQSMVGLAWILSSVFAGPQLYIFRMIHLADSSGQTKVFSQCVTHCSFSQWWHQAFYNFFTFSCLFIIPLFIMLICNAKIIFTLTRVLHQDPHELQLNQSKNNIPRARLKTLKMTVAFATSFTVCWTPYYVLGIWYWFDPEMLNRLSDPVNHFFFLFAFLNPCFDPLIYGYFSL
Chain of D(2) dopamine receptor (Homo sapiens) (P14416 whole entry, looked up): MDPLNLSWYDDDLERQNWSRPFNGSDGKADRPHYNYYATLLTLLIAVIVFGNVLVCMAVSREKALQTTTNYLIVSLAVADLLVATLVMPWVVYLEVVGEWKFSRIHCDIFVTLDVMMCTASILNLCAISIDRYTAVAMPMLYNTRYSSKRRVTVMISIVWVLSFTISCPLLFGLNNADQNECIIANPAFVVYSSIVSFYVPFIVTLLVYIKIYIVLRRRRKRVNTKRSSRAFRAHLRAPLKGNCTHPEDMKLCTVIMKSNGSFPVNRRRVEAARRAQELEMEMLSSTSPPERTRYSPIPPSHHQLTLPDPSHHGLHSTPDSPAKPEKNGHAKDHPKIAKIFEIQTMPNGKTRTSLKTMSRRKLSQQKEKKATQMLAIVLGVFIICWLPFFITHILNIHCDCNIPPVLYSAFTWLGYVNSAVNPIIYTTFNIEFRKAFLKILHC
Chain of 5-hydroxytryptamine receptor 2A (Homo sapiens) (P28223 whole entry, looked up): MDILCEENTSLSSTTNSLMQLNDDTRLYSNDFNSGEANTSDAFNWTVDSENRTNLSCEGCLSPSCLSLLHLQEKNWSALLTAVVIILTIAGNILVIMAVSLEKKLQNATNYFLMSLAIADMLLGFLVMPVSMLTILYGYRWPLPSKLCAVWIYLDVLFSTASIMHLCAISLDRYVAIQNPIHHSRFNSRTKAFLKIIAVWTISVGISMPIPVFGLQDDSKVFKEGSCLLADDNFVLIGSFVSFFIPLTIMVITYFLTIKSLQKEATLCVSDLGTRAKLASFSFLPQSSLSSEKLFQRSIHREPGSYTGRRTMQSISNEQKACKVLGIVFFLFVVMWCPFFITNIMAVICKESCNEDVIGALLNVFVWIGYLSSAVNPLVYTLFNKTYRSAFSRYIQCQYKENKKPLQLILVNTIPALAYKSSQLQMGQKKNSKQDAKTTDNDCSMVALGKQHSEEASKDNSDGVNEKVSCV
Chain of KiSS-1 receptor (Homo sapiens) (Q969F8 whole entry, looked up): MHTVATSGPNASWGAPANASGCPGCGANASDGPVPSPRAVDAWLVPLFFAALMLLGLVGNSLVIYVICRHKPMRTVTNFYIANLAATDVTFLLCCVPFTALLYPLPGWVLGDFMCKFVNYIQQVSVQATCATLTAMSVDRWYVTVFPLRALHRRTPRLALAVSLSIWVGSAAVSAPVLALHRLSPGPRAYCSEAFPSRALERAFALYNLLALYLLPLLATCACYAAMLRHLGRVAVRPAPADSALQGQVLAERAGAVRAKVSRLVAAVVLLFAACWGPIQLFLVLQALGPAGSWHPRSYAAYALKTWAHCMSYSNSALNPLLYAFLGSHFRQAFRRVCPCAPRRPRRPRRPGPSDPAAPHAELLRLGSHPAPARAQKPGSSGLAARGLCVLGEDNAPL
Chain of Beta-2 adrenergic receptor (Homo sapiens) (P07550 whole entry, looked up): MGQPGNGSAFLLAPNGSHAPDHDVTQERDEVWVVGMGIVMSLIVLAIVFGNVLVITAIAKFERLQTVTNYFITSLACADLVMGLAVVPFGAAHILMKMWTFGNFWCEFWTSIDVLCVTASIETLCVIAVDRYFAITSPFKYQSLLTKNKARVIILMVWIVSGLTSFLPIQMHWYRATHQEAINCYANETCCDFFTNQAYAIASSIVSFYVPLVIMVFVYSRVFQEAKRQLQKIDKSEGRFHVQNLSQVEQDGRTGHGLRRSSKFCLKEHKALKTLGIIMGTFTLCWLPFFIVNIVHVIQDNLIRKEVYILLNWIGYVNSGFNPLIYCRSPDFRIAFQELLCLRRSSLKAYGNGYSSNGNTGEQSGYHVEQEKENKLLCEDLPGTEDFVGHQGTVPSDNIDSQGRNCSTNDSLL

On to `OCCN(CCO)c1ccccc1`, for which the Potency entry in [1], in [2], in experiment [3], in [6], in [7] and in experiment [8] was “inactive” each time. The Potency result in experiment [9], in experiment [10], in experiment [11], in [12], in experiment [13] and in experiment [14] was “inactive” throughout. In addition, the Potency entry in experiment [15], in experiment [16], in [17] and in experiment [18] was “inactive” in each case. Besides, the result in experiment [4] and in experiment [5] was inactive.

For the compound `CCCCOc1ccc(C(=O)CCN2CCCCC2)cc1`, the Potency entry in [1], in [2], in experiment [3], in experiment [6], in experiment [7] and in [8] was “inactive” throughout. The Potency result in experiment [9], in experiment [10], in experiment [12], in [14], in [15] and in experiment [16] was “inactive” throughout. Moreover, the Potency result in experiment [18] was “inactive”. In addition, the outcome in experiment [4] and in [5] was inactive. Besides, the Potency in experiment [13] is 10.3 µM (active).

In the case of `N#CCC(=O)NN`, the Potency result in [1], in [2], in experiment [3], in [6], in experiment [7] and in experiment [8] was “inactive” each time. For the same compound, the Potency entry in [9], in [10], in experiment [12], in experiment [13], in experiment [14] and in experiment [15] was “inactive” throughout. In addition, the Potency entry in experiment [16], in experiment [19], in experiment [17] and in [18] was “inactive” throughout. Also, the outcome in experiment [4] and in experiment [5] was inactive.

On to `CC(C)=NNC(N)=S`, for which the Potency in experiment [1] is 30.6 µM (active); in [2], 15.4 µM (active). The Potency entry in experiment [3], in experiment [6], in [7], in experiment [8], in experiment [9] and in [10] was “inactive” in each case. Also, the Potency result in [11], in [12], in experiment [13], in experiment [14], in experiment [16] and in experiment [19] was “inactive” throughout. Further, the Potency result in experiment [17] and in experiment [18] was “inactive” in each case. The outcome in experiment [4] and in experiment [5] was inactive.

`O=C(/C=C/c1ccccc1)OCCCc1ccccc1`: the Potency result in experiment [1], in experiment [2], in [3], in [6], in experiment [7] and in experiment [8] was “inactive” each time. For the same compound, the Potency result in experiment [9], in experiment [10], in [12], in experiment [13], in experiment [15] and in experiment [16] was “inactive” each time. Further, the Potency result in [19] and in experiment [17] was “inactive” throughout. In addition, the outcome in [4] and in experiment [5] was inactive.

`CC(C)=CCC/C(C)=C/COC=O`: the Potency entry in experiment [1], in experiment [2], in experiment [3], in experiment [6], in experiment [7] and in experiment [8] was “inactive” each time. The Potency result in experiment [9], in [10], in [11], in experiment [12], in experiment [13] and in experiment [14] was “inactive” in each case. Also, the Potency result in [16], in experiment [19] and in experiment [18] was “inactive” in each case. Further, the outcome in [4] and in experiment [5] was inactive.

As for `O=C1N(c2ccccc2)c2ccccc2C1(Cc1ccncc1)Cc1ccncc1`, the Potency entry in [1], in experiment [2], in experiment [3], in experiment [6], in experiment [7] and in [8] was “inactive” each time. The Potency result in experiment [9], in experiment [10], in [11], in experiment [12], in experiment [15] and in [16] was “inactive” in each case. Moreover, the Potency result in experiment [19], in [17] and in [18] was “inactive” throughout. Moreover, the outcome in [4] and in [5] was inactive.

As for `CN(C)C/C=C(/c1ccc(Br)cc1)c1cccnc1`, the Potency entry in [1], in experiment [2], in [3], in experiment [6], in experiment [7] and in experiment [8] was “inactive” in each case. Moreover, the Potency entry in experiment [9], in [10], in experiment [11], in experiment [12], in [13] and in [14] was “inactive” throughout. Besides, the Potency result in [16] is “inactive”. For the same compound, the result in experiment [4] and in [5] was inactive.
